Results on nine compounds are retold here after PubChem BioAssay (NCI).

Common to all, as to test: NCI-60 one-dose screen, 48 h (100 = growth as untreated, 0 = no growth, -100 = all killed)
Conditions in all cases: 10 µM unless noted

In assay [1] the test system is HCT-15 colon.
Assay [2] deals with HT29 colon.
In assay [3] the test system is SNB-19 CNS.
The test system of assay [4] is U251 CNS.
Assay [5] relates to PC-3 prostate.
Assay [6] deals with SK-MEL-5 melanoma.
Assay [7] deals with UACC-62 melanoma.
The subject of assay [8] is LOX IMVI melanoma.
The subject of assay [9] is SK-MEL-28 melanoma.
Assay [10] deals with SK-MEL-2 melanoma.
The subject of assay [11] is SN12C renal.
The test system of assay [12] is UO-31 renal.
Assay [13] concerns TK-10 renal.
Assay [14] deals with ACHN renal.
Assay [15] has as its system CAKI-1 renal.
Assay [16] has as its system A498 renal.
Assay [17] relates to CCRF-CEM leukemia.
Assay [18] relates to MOLT-4 leukemia.
The subject of assay [19] is EKVX NSCLC.

This is part of a sample that, as a whole, favours compounds with a hit. Of some 83,000 tested, about 20% had one in any assay.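 The test compound was applied at a single concentration to cells in 96-well plates for 48 hours, and percent growth was recorded.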 Values without a mark were called inactive. Activity calls are given as the source filed them. The calls were made as follows: active = growth percent below 10; inactive = the rest.

`O=c1c2sc3ncccc3c2nnn1-c1ccccc1`: the growth in [1] was 96%; in assay [2], 109%; in [3], 93.6%; in [4], 97.7%; in assay [5] it was 98.7%; in assay [6], 102%. The growth is 105% in assay [7]; 104% in [8]; 109% in assay [9]; 101% in [10]; 98.7% in assay [11]; 90.6% in assay [12]. Besides, the growth was 126% in assay [13]; 106% in assay [14]; 93.5% in assay [15]; 102% in assay [16]; 90.7% in assay [17]; 97.7% in assay [18].
With `COc1ccc(-c2cc3c(OC)c(OC)c(OC)cc3oc2=O)cc1`, the growth in [1] is 37.9%; in [2], 12%; in assay [3] it was 65.8%; in assay [4] it was 40.6%; in assay [5] it was 62.1%; in assay [6], 14.4%. For the same compound, the growth in assay [7] was 40.2%; in assay [8] it was 46.8%; in assay [9] it was 67.5%; in [19], 64.3%; in assay [11], 56.4%; in [12] it was 77.9%. Further, the growth in assay [13] was 85%; in assay [14], 66.8%; in assay [15] it was 57.1%; in [16], 34.2%; in assay [18], 64.7%.
As for `O=C(O)COc1ccc(-c2cssc2=S)cc1`, the growth in assay [1] was 99.4%; in assay [2] it was 87.5%; in [3] it was 105%; in [4], 98.2%; in assay [5], 104%; in assay [6], 100%. In addition, the growth in [7] was 107%; in assay [8] it was 96.6%; in assay [9], 108%; in [10], 90.8%; in assay [11], 103%; in assay [12], 88.9%. Besides, the growth in assay [13] is 93.9%; in assay [14], 103%; in assay [15] it was 104%; in assay [16] it was 88.2%; in [17], 90.3%; in assay [18] it was 102%.
For `COc1ccc(C(=O)N2NC(=O)/C(=C/c3cn(-c4ccccc4)nc3-c3ccccc3)N=C2c2ccccc2)cc1`, the growth in [1] was 98.2%; in assay [2], 99%; in assay [3], 88.6%; in assay [4], 91.2%; in assay [5], 95.3%; in [6], 105%. Moreover, the growth in assay [7] was 93%; in [8], 99.2%; in assay [9] it was 105%; in assay [19], 96.1%; in assay [11], 95%; in assay [12], 93.7%. The growth in assay [13] was 103%; in assay [14] it was 106%; in assay [15], 95.6%; in assay [16], 77.6%; in assay [18], 85%.
As to `Cc1ccc(S(=O)(=O)n2cc(C(=O)C(=O)Nc3ccncc3)c3ccccc32)cc1`, the growth was 24.9% in assay [1]; 6.07% (active) in assay [2]; 45.7% in [3]; 33.7% in assay [4]; 55.1% in [5]; 11.2% in assay [6]. Further, the growth in assay [7] was 32.4%; in assay [8] it was 45.2%; in assay [9] it was 52%; in [19], 55.8%; in assay [11], 39.8%; in assay [12], 43.1%. Further, the growth was 87.9% in assay [13]; 52.3% in assay [14]; 42.1% in assay [15]; 74.1% in assay [16]; 50.7% in assay [18].
For `COc1cc(/C=C/C(=O)/C=C/c2cc(OC)c3c(c2)OCO3)cc2c1OCO2`, the growth was 69.1% in assay [1]; 6.92% (active) in assay [2]; 80.3% in assay [3]; 45.1% in assay [4]; 83.7% in assay [5]; 80.9% in assay [6]. In addition, the growth in [7] is 75.1%; in assay [8], 54%; in assay [9], 119%; in assay [19], 95.9%; in assay [11] it was 85.4%; in assay [12], 88.1%. Moreover, the growth is 136% in assay [13]; 102% in assay [14]; 92.6% in [15]; 117% in assay [16]; 91.2% in assay [18].
On to `Cc1csc(NC(c2ccc(Br)cc2)c2c(C)nc3ccccn23)n1` (configuration not stated), for which the growth is 88.8% in assay [1]; 72.4% in [2]; 94.2% in [3]; 88.8% in assay [4]; 71.5% in assay [5]; 94.7% in assay [6]. For the same compound, the growth is 81.9% in assay [7]; 90.9% in assay [8]; 108% in assay [9]; 86.2% in assay [10]; 94.8% in assay [11]; 55.9% in assay [12]. Besides, the growth was 116% in assay [13]; 97.5% in assay [14]; 67.3% in assay [16]; 89.1% in assay [17]; 87.1% in assay [18].
As to `COc1ccc(/C=C2\CN(Cc3cn(CCNc4ccnc5cc(Cl)ccc45)nn3)C/C(=C\c3ccc(OC)c(OC)c3)C2=O)cc1OC`, the growth in assay [1] is 76%; in assay [2], -42.4% (active); in assay [3], 58.1%; in [4], 6.39% (active); in assay [5], 12.1%; in [6], 10.8%. The growth in assay [7] was 7.74% (active); in assay [8], -28.3% (active); in assay [9] it was 21.6%; in assay [10] it was -19.7% (active); in assay [11] it was -0.659% (active); in [12], 80.5%. In addition, the growth in assay [13] is 8.71% (active); in assay [14], 51.4%; in assay [15] it was 97.4%; in assay [16], 32.5%; in assay [17] it was 0.689% (active); in assay [18], -3.65% (active).
As to `O=C(Nc1cccc(-n2cc(-c3ccncc3)c(-c3ccc(Cl)c(O)c3)n2)c1)Nc1cccc(C(F)(F)F)c1`, the growth was 18.2% in [1]; 77.8% in [2]; 32.5% in assay [3]; 15.8% in assay [4]; 4.28% (active) in assay [5]; -25.5% (active) in assay [6]. Moreover, the growth in assay [7] was 10.4%; in assay [8], 23.8%; in [9], 29.4%; in assay [10], -25.7% (active); in assay [11], 14.6%; in assay [12], 24.8%. The growth was 21.9% in assay [13]; 11.2% in assay [14]; 30.1% in assay [15]; 17.7% in assay [16]; 10.6% in assay [17]; 12.5% in [18].
